Data on 40 molecules can be found in PubChem BioAssay (Tox21).

Values without a mark were called inactive. Records with an inconclusive call do not appear. A call without a number means that no potency is given here. Activity calls are given as the source filed them. Calls follow the shape of the full dose curve.

Acetylcholinesterase (Homo sapiens), sequence (P22303 whole entry, looked up): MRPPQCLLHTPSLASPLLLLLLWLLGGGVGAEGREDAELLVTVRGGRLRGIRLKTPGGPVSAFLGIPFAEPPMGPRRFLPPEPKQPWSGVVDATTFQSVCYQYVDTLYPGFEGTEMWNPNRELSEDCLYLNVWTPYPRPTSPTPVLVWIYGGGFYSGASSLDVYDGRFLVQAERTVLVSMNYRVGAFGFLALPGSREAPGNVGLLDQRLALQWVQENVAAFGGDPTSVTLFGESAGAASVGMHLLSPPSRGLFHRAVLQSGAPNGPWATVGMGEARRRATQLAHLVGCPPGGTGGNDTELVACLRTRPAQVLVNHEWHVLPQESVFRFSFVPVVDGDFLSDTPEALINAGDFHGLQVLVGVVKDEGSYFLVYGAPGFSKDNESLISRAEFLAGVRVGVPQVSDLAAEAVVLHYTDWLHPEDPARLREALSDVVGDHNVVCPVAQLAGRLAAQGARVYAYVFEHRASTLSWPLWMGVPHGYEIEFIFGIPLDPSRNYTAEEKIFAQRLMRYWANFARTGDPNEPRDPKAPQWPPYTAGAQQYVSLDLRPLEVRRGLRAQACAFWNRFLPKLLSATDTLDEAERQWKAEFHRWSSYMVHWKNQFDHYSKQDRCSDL

The first experiment has as its target Acetylcholinesterase (Homo sapiens) (UniProt P22303). In words: Acetylcholinesterase (AChE) small molecule antagonists: colormetric cell-based qHTS assay (AID 1347395). Also: nearly all actives have a fitted effect of over 30% in size. The conditions noted are these: SH-SY5Y cells AChE activity, colorimetric (Ellman); series mostly up to 115 µM. The procedure, abridged:
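Neuroblastoma line SH-SY5Y supplied the enzyme; cells were preincubated with compound for 30 min at 37 C and 5% CO2. Acetylthiocholine with DTNB was then added for 90 min at 37 C, and thiocholine was measured by colour.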
A general note: qHTS replaces the single test concentration by a dilution series.
Consider `CC(C)NNC(=O)c1ccncc1`, for which the Potency entry was “inactive”.

Consider `Cc1cnccn1`, for which the Potency result was “inactive”.

For `COc1cc(C)ccc1O`, the Potency result is “inactive”.

Take `O=S(=O)(O)c1cc(S(=O)(=O)O)c2c(N=Nc3ccccc3)c(O)ccc2c1`: the Potency entry was “inactive”.

`CCCCCCCCCC/C=C/C#N`: the Potency result is “inactive”.

Regarding `Cc1cccc2c1ccc1ccccc12`, the Potency result is “inactive”.

As to `CCCCC(CC)CO` (stereo not given), the Potency entry is “inactive”.

On to `C=Cc1ccccc1`, for which the Potency result is “inactive”.

Turning to `O=c1[nH]c(=O)n([C@H]2C[C@H](O)[C@@H](CO)O2)cc1C(F)(F)F`, the Potency entry was “inactive”.

`CCCCCCCCCOCC1CO1` (stereo not given): the Potency result was “inactive”.

For `O=C1NC2NC(=O)NC2N1` (stereo not given), the Potency entry is “inactive”.

`C#CC(C)(O)CC(C)C` (stereo not given): the Potency entry was “inactive”.

`COC1CCC=CO1` (stereo not given): the Potency entry was “inactive”.

Regarding `CC(C)=CCC/C(C)=C/C=O`, the Potency result is “inactive”.

As for `C=CCCC`, the Potency result was “inactive”.

For the molecule `CCCCS`, the Potency result is “inactive”.

As for `C=CCOCC(O)CCl` (stereo not given), the Potency entry is “inactive”.

For `Nc1ccc(S(=O)(=O)Nc2nccs2)cc1`, the Potency result is “inactive”.

Turning to `O=C(Oc1ccccc1)Oc1ccccc1`, the Potency result was “inactive”.

In the case of `c1ccc(CCNc2nc(-c3ccccc3)cs2)cc1`, the Potency entry is “inactive”.

For `C=Cc1ccccc1C=C`, the Potency result was “inactive”.

Turning to `CC(C)C[C@H](NC(=O)[C@H](CCc1ccccc1)NC(=O)CN1CCOCC1)C(=O)N[C@@H](Cc1ccccc1)C(=O)N[C@@H](CC(C)C)C(=O)[C@@]1(C)CO1`, the Potency entry was “inactive”.

As for `Cc1c(NC(=O)c2cccnc2)c(=O)n(-c2ccccc2)n1C`, the Potency entry is “inactive”.

As to `O=C1OC2(c3ccccc31)c1ccc(O)c(Br)c1Oc1c2ccc(O)c1Br`, the Potency entry is “inactive”.

For `NC(=O)c1cccc([N+](=O)[O-])c1`, the Potency entry was “inactive”.

As to `CCCC(=O)OCCC(C)CCC=C(C)C` (stereo not given), the Potency entry was “inactive”.

For `Cc1nc2ccccc2c(=O)o1`, the Potency entry was “inactive”.

As to `NC(=O)c1ccc([N+](=O)[O-])cc1Cl`, the Potency entry is “inactive”.

In the case of `CCCCC(=O)N(C)C`, the Potency entry was “inactive”.

Turning to `CCCCCCc1ccc(O)cc1O`, the Potency entry was “inactive”.

Take `[Cl][In]([Cl])[Cl]`: the Potency entry is “inactive”.

Turning to `CCCC(=O)O[C@]1(C(=O)CC)CC[C@H]2[C@@H]3CCC4=CC(=O)CC[C@]4(C)[C@H]3[C@@H](O)C[C@@]21C`, the Potency result was “inactive”.

With `CC1(C)CC(OC(=O)CCCCCCCCC(=O)OC2CC(C)(C)NC(C)(C)C2)CC(C)(C)N1`, the activity, negative = inhibition is -3.47% [at 23.6 µM].

In the case of `O=[Se](O)O`, the Potency entry was “inactive”.

Turning to `Cc1ccc(C(C)(C)C)cc1`, the Potency result was “inactive”.

With `O=C(Nc1ccccc1)c1cc(Cl)ccc1O`, the Potency entry was “inactive”.

For the molecule `O=[N+]([O-])c1cc(C2CCCCC2)c(O)c([N+](=O)[O-])c1`, the Potency entry is “inactive”.

For the molecule `Nc1ccc(S(=O)(=O)Nc2ccccn2)cc1`, the Potency entry was “inactive”.

As for `Cc1cc(C(C)(C)C)c(O)c(C)c1Cn1c(=O)n(Cc2c(C)cc(C(C)(C)C)c(O)c2C)c(=O)n(Cc2c(C)cc(C(C)(C)C)c(O)c2C)c1=O`, the Potency result was “inactive”.

With `CNC1(C)C2CCC(C2)C1(C)C` (stereo not given), the Potency result is “inactive”.

The next experiment has the same target. Kind of experiment: Acetylcholinesterase (AChE) small molecule antagonists: enzyme-based qHTS assay (AID 1347397). Also: nearly all actives have a fitted effect of over 55% in size. The conditions noted are these: Potency: AChE enzyme activity inhibition; outcome: AChE enzyme activity inhibition; series mostly up to 115 µM. The procedure, abridged:
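Enzyme inhibition was scored from DTNB-detected thiocholine formed by recombinant human AChE acting on acetylthiocholine. The 30 min compound preincubation and 10 min substrate reaction were both run at room temperature, with DMSO as vehicle control.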
`CC(C)NNC(=O)c1ccncc1`: the Potency entry was “inactive”.

With `Cc1cnccn1`, the Potency entry was “inactive”.

With `COc1cc(C)ccc1O`, the Potency entry is “inactive”.

Regarding `O=S(=O)(O)c1cc(S(=O)(=O)O)c2c(N=Nc3ccccc3)c(O)ccc2c1`, the Potency entry is “inactive”.

For the molecule `CCCCCCCCCC/C=C/C#N`, the Potency entry is “inactive”.

Regarding `Cc1cccc2c1ccc1ccccc12`, the Potency result is “inactive”.

For `CCCCC(CC)CO` (stereo not given), the Potency entry was “inactive”.

In the case of `C=Cc1ccccc1`, the Potency entry is “inactive”.

On to `O=c1[nH]c(=O)n([C@H]2C[C@H](O)[C@@H](CO)O2)cc1C(F)(F)F`, for which the Potency entry was “inactive”.

Consider `CCCCCCCCCOCC1CO1` (stereo not given), for which the Potency entry is “inactive”.

Consider `O=C1NC2NC(=O)NC2N1` (stereo not given), for which the Potency result was “inactive”.

Consider `C#CC(C)(O)CC(C)C` (stereo not given), for which the Potency result was “inactive”.

In the case of `COC1CCC=CO1` (stereo not given), the Potency result was “inactive”.

On to `CC(C)=CCC/C(C)=C/C=O`, for which the Potency entry was “inactive”.

On to `C=CCCC`, for which the Potency result is “inactive”.

`CCCCS`: the Potency result is “inactive”.

Regarding `C=CCOCC(O)CCl` (stereo not given), the Potency entry is “inactive”.

On to `Nc1ccc(S(=O)(=O)Nc2nccs2)cc1`, for which the Potency entry is “inactive”.

In the case of `O=C(Oc1ccccc1)Oc1ccccc1`, the Potency result was “inactive”.

Regarding `c1ccc(CCNc2nc(-c3ccccc3)cs2)cc1`, the Potency entry is “inactive”.

`C=Cc1ccccc1C=C`: the Potency result was “inactive”.

Regarding `CC(C)C[C@H](NC(=O)[C@H](CCc1ccccc1)NC(=O)CN1CCOCC1)C(=O)N[C@@H](Cc1ccccc1)C(=O)N[C@@H](CC(C)C)C(=O)[C@@]1(C)CO1`, the Potency result is “inactive”.

For the molecule `Cc1c(NC(=O)c2cccnc2)c(=O)n(-c2ccccc2)n1C`, the Potency result was “inactive”.

For the molecule `O=C1OC2(c3ccccc31)c1ccc(O)c(Br)c1Oc1c2ccc(O)c1Br`, the Potency entry is “inactive”.

On to `NC(=O)c1cccc([N+](=O)[O-])c1`, for which the Potency entry is “inactive”.

Take `CCCC(=O)OCCC(C)CCC=C(C)C` (stereo not given): the Potency result was “inactive”.

Regarding `Cc1nc2ccccc2c(=O)o1`, the Potency entry was “inactive”.

For `NC(=O)c1ccc([N+](=O)[O-])cc1Cl`, the Potency result was “inactive”.

Regarding `CCCCC(=O)N(C)C`, the Potency result is “inactive”.

For the molecule `CCCCCCc1ccc(O)cc1O`, the Potency result is “inactive”.

Turning to `[Cl][In]([Cl])[Cl]`, the Potency result was “inactive”.

As for `CCCC(=O)O[C@]1(C(=O)CC)CC[C@H]2[C@@H]3CCC4=CC(=O)CC[C@]4(C)[C@H]3[C@@H](O)C[C@@]21C`, the Potency entry is “inactive”.

`CC1(C)CC(OC(=O)CCCCCCCCC(=O)OC2CC(C)(C)NC(C)(C)C2)CC(C)(C)N1`: the activity change, negative = inhibition was 1.77% [at 23.6 µM].

Turning to `O=[Se](O)O`, the Potency result is “inactive”.

On to `Cc1ccc(C(C)(C)C)cc1`, for which the Potency entry was “inactive”.

With `O=C(Nc1ccccc1)c1cc(Cl)ccc1O`, the Potency result was “inactive”.

For the molecule `O=[N+]([O-])c1cc(C2CCCCC2)c(O)c([N+](=O)[O-])c1`, the Potency entry is “inactive”.

On to `Nc1ccc(S(=O)(=O)Nc2ccccn2)cc1`, for which the Potency result is “inactive”.

For the molecule `Cc1cc(C(C)(C)C)c(O)c(C)c1Cn1c(=O)n(Cc2c(C)cc(C(C)(C)C)c(O)c2C)c(=O)n(Cc2c(C)cc(C(C)(C)C)c(O)c2C)c1=O`, the Potency result is “inactive”.

With `CNC1(C)C2CCC(C2)C1(C)C` (stereo not given), the Potency entry was “inactive”.
